Reference: PubChem BioAssay AID1211 (NMMLSC, 2008)

Molecular target: Estrogen receptor (Homo sapiens) (UniProt P03372)
Test: displacement of fluorescent estrogen from ERalpha – cell-based, Cos7 ERalpha-GFP, flow cytometry, primary screen (AID 1211);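 note: 0% = DMSO vehicle wells and 100% = no E2-Alexa633 signal left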
Conditions: fluorescent ligand competition, at 10 µM, stronger effect = higher value; call rule not given here

Sequence of Estrogen receptor (Homo sapiens) (P03372 whole entry, looked up): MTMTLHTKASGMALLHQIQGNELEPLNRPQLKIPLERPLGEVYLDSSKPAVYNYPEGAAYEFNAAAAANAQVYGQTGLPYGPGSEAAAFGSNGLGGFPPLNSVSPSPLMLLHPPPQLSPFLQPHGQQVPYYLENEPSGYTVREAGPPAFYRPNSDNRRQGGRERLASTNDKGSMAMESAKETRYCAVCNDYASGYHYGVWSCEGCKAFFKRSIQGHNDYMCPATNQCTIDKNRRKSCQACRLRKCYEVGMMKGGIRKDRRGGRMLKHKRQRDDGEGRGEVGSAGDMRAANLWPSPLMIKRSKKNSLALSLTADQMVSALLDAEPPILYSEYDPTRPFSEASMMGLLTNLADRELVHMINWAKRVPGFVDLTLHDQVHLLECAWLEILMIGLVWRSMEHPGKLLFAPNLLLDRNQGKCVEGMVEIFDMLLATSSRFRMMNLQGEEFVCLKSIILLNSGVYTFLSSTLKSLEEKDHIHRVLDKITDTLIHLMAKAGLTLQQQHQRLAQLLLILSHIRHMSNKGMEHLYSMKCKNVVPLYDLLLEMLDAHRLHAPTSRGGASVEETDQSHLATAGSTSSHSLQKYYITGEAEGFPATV

Inhibition of ligand binding, inactive:
COc1ccc(-n2cc3c(c(C#N)c2=N)CC(C)(C)CC3=O)cc1 29%, O=C(Nc1cc(C(F)(F)F)ccc1N1CCOCC1)C1Cc2ccccc2CN1C(=O)c1ccco1 (centres undefined) 56%, Cc1ccc2c(c1)[C@H]1OCC[C@H]1[C@@H](c1ccncc1)N2 34%, CC1Cc2ccccc2N1C(=O)CSc1nnc(-c2ccc(S(=O)(=O)N3CCCC3)cc2)o1 (centres undefined) 56%, CC12CCCCC1(O)[N+](=O)C1=C(CCCC1)N2[O-] (centres undefined) 3%, O=C(COC(=O)C1CC2C=CC1C2)NCc1ccco1 (centres undefined) 16%, CCNC(=O)N1c2ccc(OCC)cc2C(C)=CC1(C)C 10%, COc1cc(O)c2c(=O)c3c(OC)c(O)ccc3oc2c1 63%, Cc1cc(C(C)CO)cc(C(C)(C)C)c1O (centres undefined) 21%, O=C(c1cccs1)N1N=C(c2ccccc2)CC1c1ccc(O)cc1 (centres undefined) 21%, COc1ccc2[nH]c3c(c2c1)CCNC3=O 21%, COc1ccc2c(c1)c1c3n2CCNC3CCC1 (centres undefined) 25%, COc1cccc(NS(=O)(=O)c2ccc3c(c2)C2C=CCC2C(c2ccc(C(=O)O)cc2)N3)c1 (centres undefined) 37%, CC(Nc1ccc(N2CCNCC2)cc1[N+](=O)[O-])C12CC3CC(CC(C3)C1)C2 (centres undefined) 5%, COc1cccc2sc(Nc3nnc(-c4ccc(F)cc4)o3)nc12 17%, Cc1sc2ncnc(NCc3ccco3)c2c1C 0%, COc1cc([C@@H]2Nc3ccc(S(=O)(=O)Nc4ccccc4F)cc3[C@@H]3C=CC[C@@H]32)cc(OC)c1OC 5%, COc1cc([N+](=O)[O-])cc2c1NC(c1ccccc1Cl)C1CC=CC21 (centres undefined) 0%, CCCOc1cc(OCCC)c2c3c(c(=O)oc2c1)CCCC3 3%, CC(C)C1Nc2ccc(C(=O)O)cc2C2C=CCC21 (centres undefined) 36%, COc1ccc(CCn2c(SCC(=O)Nc3cc(C)on3)nc3ccsc3c2=O)cc1OC 33%, CCOc1cc2c(cc1OCC)C(C(CC)CC)NCC2 (centres undefined) 0%, CCOC(=O)C1=C(C)NC(=O)NC1c1ccco1 (centres undefined) 56%, O=c1oc2c(CN3CCCC3)c(O)ccc2c2c1CCC2 0%, Cc1c(O)ccc2c3c(c(=O)oc12)CCCC3 0%, Cc1ccc(OCc2ccoc2C(=O)O)cc1C 0%, COC(=O)c1ccc(OCc2c(C)noc2C)cc1 22%, Cc1ccc(-n2cc3c(c(C#N)c2=N)CC(C)(C)CC3=O)cc1 35%, Cc1ccc2c(c1)C1C=CCC1C(C(=O)O)N2 (centres undefined) 0%, CCC1(CC)NC(=O)N(CC(=O)Nc2sc3c(c2C(N)=O)CCC3)C1=O 38%, CSC(=O)CNC1(Cc2ccc(O)cc2)CCCCC1 11%, O=C(O)C1Nc2c(O)cccc2C2C=CCC12 (centres undefined) 6%, CC(=O)c1ccc2c(c1)C1C=CCC1C(c1ccncc1)N2 (centres undefined) 9%, COc1ccc(NS(=O)(=O)c2ccc3c(c2)[C@H]2C=CC[C@H]2[C@@H](c2ccc(F)cc2)N3)cc1 14%, COc1ccc(NC2=CC(c3cccc(OC)c3)N(c3ccc(OC)cc3)C2=O)cc1 (centres undefined) 48%, CCOc1ccccc1-c1nc(-c2ccc(NC(=O)c3ccc(Br)o3)cc2)no1 52%, CC1(C)CC(=O)C=C(NC2CC(C)(C)NC(C)(C)C2)C1 0%, O=[N+]([O-])c1cc(/C=N/N2CCN(C3c4ccccc4-c4ccccc43)CC2)ccc1Cl 21%, C=CCSC1=N/C(=C\C=C\c2ccco2)C(=O)S1 0%
